Bioassay records as filed in PubChem.
SMN2 splice up: enhancers of SMN2 splice variant expression; HEK293 SMN2-luciferase splicing reporter, luminescence, 30-36 h; Potency, µM (doses to about 46.1 µM), for inactives: at the top dose activity change, positive = activation, most hits filed as activators; actives 2.8% (n = 210,000); AID 1458; also: % of control where 0% means no effect; nearly all actives have a fitted effect of over 55% in size
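HEK293 cells carry an SMN2 […]–luciferase reporter in which exon 7 inclusion puts luciferase in frame. Cells were plated 10-12 h before compound addition, then incubated 30-36 h at 37C. ONE-Glo luminescence was read; sodium butyrate at 4.5 mM final served as control.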
ELG1 genotoxic: inducers of genotoxicity in HEK293T ELG1-luciferase cells; HEK293T ELG1-luciferase reporter, luminescence, 16 h; Potency, µM (titrated, usually from 46 µM), for inactives: at the highest dose activity change, positive = activation, usual class: activators; actives 1.3% (n = 330,000); also: % of control where 0% means no effect; nearly all actives have a fitted effect of over 60% in size
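ELG1-luciferase HEK293T cells, 2,000/well; compound pinned in; 16 hr, 37 °C, 5% CO2; ONE-Glo, 30 min RT; luminescence on CCD imager.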
NPC1 promoter act: activators of NPC1 promoter | Potency, µM (series often up to 9.22 µM), inactives show top-dose activation, hits mostly activators | actives 2.4% (n = 320,000) | AID 485313 | Huh7 NPC1 promoter luciferase reporter, 24 h; also: % of control where 0% means no effect; nearly all actives have a fitted effect of over 60% in size
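Quantitative HTS used a cell-based reporter: Huh7 cells stably bearing the NPC1 promoter upstream of luciferase were treated with compounds for 24 h, and promoter activation was read as luminescence.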
Rab9 promoter act: activators of Rab9 promoter. Huh7 Rab9 promoter-luciferase reporter, luminescence, 24 h. Potency, µM (doses to about 9.22 µM), for the others: at the top dose activation, negative = inhibition, most hits filed as activators. actives 2.8% (n = 320,000). AID 485297; also: % of control where 0% means no effect; nearly all actives have a fitted effect of over 60% in size
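Stable Rab9-luc Huh7, 1500 cells/well, 2 h settle; cmpd in DMSO, 24 h, 37 °C/5% CO2; luciferase reagent 10 min RT; luminescence.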
FLuc counter: inhibits or activates purified firefly luciferase, miR-21 counter-screen | purified FLuc, Km substrates, luminescence inhibition | actives 6.9% (n = 360,000) | AID 588342 | Potency, µM (highest dose often 57.5 µM), without a hit: top-dose activity change, negative = inhibition, actives largely listed as inhibitors | P08659;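 also: plate controls were vehicle for no effect and reference inhibitor for full effect; nearly all actives have a fitted effect of over 55% in size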
Target sequence (P08659 whole entry, looked up): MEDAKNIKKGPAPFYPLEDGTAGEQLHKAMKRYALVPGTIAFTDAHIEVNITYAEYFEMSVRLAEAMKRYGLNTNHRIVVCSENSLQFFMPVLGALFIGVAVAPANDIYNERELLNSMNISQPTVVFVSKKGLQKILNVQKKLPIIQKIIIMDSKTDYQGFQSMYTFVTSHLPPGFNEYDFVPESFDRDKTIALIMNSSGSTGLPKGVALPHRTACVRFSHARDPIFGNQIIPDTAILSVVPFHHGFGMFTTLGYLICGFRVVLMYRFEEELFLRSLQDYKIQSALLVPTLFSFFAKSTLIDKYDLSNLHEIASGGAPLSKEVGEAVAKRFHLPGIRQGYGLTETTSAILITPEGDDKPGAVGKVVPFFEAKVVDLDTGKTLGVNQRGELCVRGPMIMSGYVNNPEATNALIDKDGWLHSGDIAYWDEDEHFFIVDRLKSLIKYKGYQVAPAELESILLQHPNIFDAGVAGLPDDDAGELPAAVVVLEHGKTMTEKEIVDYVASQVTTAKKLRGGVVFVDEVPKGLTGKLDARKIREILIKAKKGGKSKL
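Purified P. pyralis luciferase, 10 nM final, with Km-level 10 uM D-luciferin and 10 uM ATP in 50 mM Tris acetate pH 7.5, 10 mM Mg acetate, 0.01% Tween-20, 0.05% BSA; 6-point qHTS titration about 60 µM downward; luminescence read.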
ELG1 repair inh: ELG1-dependent DNA repair inhibition; HEK293T ELG1-luciferase reporter, luminescence, 16 h; DNA damage induced by 5-fluorouridine; actives 2.3% (n = 330,000); Potency, µM (series often up to 46.1 µM), for the others: top-dose activity change, negative = inhibition, actives largely listed as inhibitors; also: % is scaled to controls: 0 for no effect and ±100 for the full control effect; nearly all actives have a fitted effect of over 55% in size
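Reporter activity after DNA damage by 5-fluorouridine is monitored. Compound-treated cells incubate 16 hr at 37 °C, then ONE-Glo is added for 30 min before luminescence reading.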
The depositor's hits bear a star; [ ] = another dose, or the depositor's remark. The list is not random: actives were taken first. Their share in the collection is about 9.2%. Calls follow the shape of the dose curve; as a rule, active = well fitted curve in the direction sought with a large enough effect; inconclusive = small, poorly fitted or top-dose-only effect, or another doubt; inactive = no such curve, though single readings can be large; an effect the other way counts as inactive or inconclusive. Potency is read from the fitted curve at half-maximal effect.

Results for CCOc1ccc(NC(=O)Nc2cc(C(C)C)c(O)cc2C)cc1 ?
ELG1 genotoxic: -5%; NPC1 promoter act: 1%; Rab9 promoter act: -5%; FLuc counter: -10%; ELG1 repair inh: inconclusive

Results for N#Cc1ccccc1CSc1ccc(-c2nc3ccccc3[nH]2)cn1 ?
SMN2 splice up: -58%; ELG1 genotoxic: inconclusive; NPC1 promoter act: 21%; Rab9 promoter act: 21%; FLuc counter: 19µM*; ELG1 repair inh: 0%

What do the screens show for `O=C(N/N=C/c1cccs1)c1c[nH]c2ccccc12`?
SMN2 splice up: 11µM*; ELG1 genotoxic: inconclusive; NPC1 promoter act: 3.2µM*; Rab9 promoter act: 2.8µM*; FLuc counter: 6µM*; ELG1 repair inh: inconclusive

What do the screens show for `CCCCn1c(N)c(N(CC(C)C)C(=O)CCNC(=O)c2ccccc2Cl)c(=O)[nH]c1=O`?
ELG1 genotoxic: 0%; NPC1 promoter act: -1%; Rab9 promoter act: 2%; FLuc counter: 4%; ELG1 repair inh: 10%

What do the screens show for `Cc1cc(C)cc(OCc2ccc(C(=O)O)o2)c1`?
SMN2 splice up: inconclusive; ELG1 genotoxic: inconclusive; NPC1 promoter act: 3%; Rab9 promoter act: 1%; FLuc counter: -19%; ELG1 repair inh: inconclusive

Results for COc1cc(C=C(c2nc3ccccc3s2)c2nc3ccccc3s2)ccc1O ?
SMN2 splice up: -13%; ELG1 genotoxic: 1%; NPC1 promoter act: -1%; Rab9 promoter act: -5%; FLuc counter: inconclusive; ELG1 repair inh: inconclusive

Results for Cc1ccc(Nc2nc(-c3sc(N)nc3C)cs2)cc1 ?
ELG1 genotoxic: inconclusive; NPC1 promoter act: 0.79µM*; Rab9 promoter act: 2.2µM*; FLuc counter: 2.1µM*; ELG1 repair inh: -1%

Results for COc1ccc2nc(-c3ccccc3)cc(C(=O)OCC(=O)N3CC(C)OC(C)C3)c2c1 (stereo unspecified) ?
ELG1 genotoxic: -6%; NPC1 promoter act: -10%; Rab9 promoter act: -5%; FLuc counter: 19µM*; ELG1 repair inh: inconclusive

What do the screens show for `Cc1ccc(C)c(N2CCN(C(=O)CCn3c(=S)[nH]c4cc5c(cc4c3=O)OCO5)CC2)c1`?
SMN2 splice up: -19%; ELG1 genotoxic: -1%; NPC1 promoter act: 0%; Rab9 promoter act: -2%; FLuc counter: 1%; ELG1 repair inh: 7%

Results for C=CCn1c(NCc2ccc(OC)cc2O)nc2ccccc21 ?
ELG1 genotoxic: 13%; NPC1 promoter act: inconclusive; Rab9 promoter act: inconclusive; FLuc counter: 19µM*; ELG1 repair inh: inconclusive

What do the screens show for `O=c1oc2ccccc2cc1-c1csc(NN=C2CCCC2)n1`?
SMN2 splice up: -1%[1.84 µM]; ELG1 genotoxic: 4%; NPC1 promoter act: 8%; Rab9 promoter act: 15%; FLuc counter: -13%; ELG1 repair inh: inconclusive

Results for CSCC(=O)N1CCCC(CNC(=O)c2ccccc2Cl)C1 (stereo unspecified) ?
ELG1 genotoxic: 0%; NPC1 promoter act: -2%; Rab9 promoter act: -10%; FLuc counter: -4%; ELG1 repair inh: -2%

How did CCOC(=O)c1csc(NC(=O)C(C)(C)C)n1 do in these assays?
SMN2 splice up: 6%; ELG1 genotoxic: 10%; NPC1 promoter act: 1%; Rab9 promoter act: 0%; FLuc counter: -14%; ELG1 repair inh: inconclusive

How did COc1ccc(OC)c(/C(C)=N/Nc2ccc(C(=O)O)cc2)c1 do in these assays?
ELG1 genotoxic: inconclusive; NPC1 promoter act: 3%; Rab9 promoter act: 14%; FLuc counter: -2%; ELG1 repair inh: inconclusive

What do the screens show for `Fc1cccc(C2NN=C(c3ccccc3)S2)c1` (stereo unspecified)?
SMN2 splice up: 11µM*; ELG1 genotoxic: 2.3µM*; NPC1 promoter act: 2.2µM*; Rab9 promoter act: 2.8µM*; FLuc counter: 1.1µM*; ELG1 repair inh: inconclusive

What do the screens show for `C=CC[C@H](CC(=O)N(CCO)Cc1ccccc1)C(=O)N[C@@H](COC(=O)[C@@H](CC=C)Cc1ccc(F)cc1)Cc1c[nH]c2ccccc12`?
ELG1 genotoxic: -10%; ELG1 repair inh: 21µM*

Results for COc1ccc(C)cc1N(CC(=O)N1CCCCCC1)S(=O)(=O)c1ccc(C)cc1 ?
ELG1 genotoxic: 8%; NPC1 promoter act: -7%; Rab9 promoter act: -4%; FLuc counter: 5%; ELG1 repair inh: -8%

Results for Cc1cc(C(F)(F)F)n2nc(-c3cnn(C)c3C(F)(F)F)c(Br)c2n1 ?
SMN2 splice up: 4%; ELG1 genotoxic: 3%; NPC1 promoter act: 0%; Rab9 promoter act: -10%; FLuc counter: 3%; ELG1 repair inh: -10%

How did COc1cc2nc(CN3CCN(S(=O)(=O)c4cc(C)ccc4C)CC3)[nH]c(=O)c2cc1OC do in these assays?
ELG1 genotoxic: -3%; ELG1 repair inh: 15µM*

Results for CC(C)(C)c1ccc(S(=O)(=O)N2CCNC(=O)C2)cc1 ?
ELG1 genotoxic: 4%; ELG1 repair inh: inconclusive

What do the screens show for `CCCc1cc(C(=O)NNC(=S)NCC)c2ccccc2n1`?
SMN2 splice up: -70%; ELG1 genotoxic: 3%; NPC1 promoter act: -1%; Rab9 promoter act: -2%; FLuc counter: inconclusive; ELG1 repair inh: -1%

What do the screens show for `CC(=O)Nc1ccc(NC(=O)c2cc(=O)c3cc(C)c(C)cc3o2)cc1`?
ELG1 genotoxic: 5%; NPC1 promoter act: -1%; Rab9 promoter act: 3%; FLuc counter: 2.7µM*; ELG1 repair inh: -14%

Results for Fc1ccc(OCc2cc(-c3ccccc3)no2)cc1 ?
ELG1 genotoxic: 21µM*; NPC1 promoter act: 2.8µM*; Rab9 promoter act: 3.2µM*; FLuc counter: 5.4µM*; ELG1 repair inh: inconclusive

How did CCC(Cc1ccccc1)NS(=O)(=O)c1ccc2c(c1)NC(=O)C(C)S2 (stereo unspecified) do in these assays?
ELG1 genotoxic: -5%; NPC1 promoter act: 2%; Rab9 promoter act: -10%; FLuc counter: -1%; ELG1 repair inh: -11%

Results for CCN(CC)C(=O)Oc1ccc2c(=O)c(-c3ccc(OC)cc3)coc2c1 ?
SMN2 splice up: -12%; ELG1 genotoxic: 1%; NPC1 promoter act: 1.8µM*; Rab9 promoter act: inconclusive; FLuc counter: 8.5µM*; ELG1 repair inh: inconclusive

What do the screens show for `O=C(c1ccco1)N1CCCC(Nc2ccc3c(c2)OCCO3)C1` (stereo unspecified)?
ELG1 genotoxic: inconclusive; NPC1 promoter act: inconclusive; Rab9 promoter act: inconclusive; FLuc counter: 24µM*; ELG1 repair inh: inconclusive

Results for Oc1sc(C=Nc2ccccc2)c2ccccc12 ?
SMN2 splice up: 8.9µM*; ELG1 genotoxic: inconclusive; NPC1 promoter act: inconclusive; Rab9 promoter act: inconclusive; FLuc counter: 6µM*; ELG1 repair inh: inconclusive

How did N#CC(C#N)=C1C=CC=CN1/C(=C\c1ccccc1Cl)C(=O)c1ccccc1 do in these assays?
SMN2 splice up: -117%; ELG1 genotoxic: -22%; NPC1 promoter act: -21%; Rab9 promoter act: -28%; FLuc counter: inconclusive; ELG1 repair inh: inconclusive

Results for Cc1cc(OCC(=O)Nc2ccncc2)c(C)cc1Br ?
SMN2 splice up: 14%; ELG1 genotoxic: 0%; NPC1 promoter act: 1%; Rab9 promoter act: -3%; FLuc counter: inconclusive; ELG1 repair inh: -13%

How did N#C/C(=C\c1ccc(Cl)cc1)c1nc2ncccc2[nH]1 do in these assays?
SMN2 splice up: 3%; ELG1 genotoxic: 16%; NPC1 promoter act: -2%; Rab9 promoter act: 2%; FLuc counter: 3µM*; ELG1 repair inh: inconclusive

What do the screens show for `CCC1CCCCN1C(=O)c1cc(-c2ccc(Cl)c(Cl)c2)on1` (stereo unspecified)?
SMN2 splice up: 48%; ELG1 genotoxic: inconclusive; NPC1 promoter act: inconclusive; Rab9 promoter act: inconclusive; FLuc counter: 19µM*; ELG1 repair inh: inconclusive

What do the screens show for `O=C1N=c2ccccc2=C1c1c(O)[nH]c2c(C(F)(F)F)cccc12`?
ELG1 genotoxic: -1%; NPC1 promoter act: 7%; Rab9 promoter act: 9%; FLuc counter: 2%; ELG1 repair inh: -9%
